Experimental data published in PubChem BioAssay (NCATS).
Several values for one entry are separate records, joined by “and”; a condition that tells them apart may be missing. Equal entries are not always repeated. Records with an inconclusive call do not appear. Where a call stands in place of a potency, no number is given. Activity calls are given as the source filed them. Unless noted, the call rests on the fitted dose curve; in most records, active means well fitted curve in the direction sought with a large enough effect; inconclusive means small, poorly fitted or top-dose-only effect, or another doubt; inactive means no such curve, though single readings can be large; an effect the other way counts as inactive or inconclusive.

Columns and labels:
[1] = target: ATPase family AAA domain-containing protein 5 (Homo sapiens) (UniProt Q96QE3); assay: Validation screen for small molecules that inhibit ELG1-dependent DNA repair in human embryonic kidney (HEK293T) cells expressing luciferase-tagged ELG1 (AID 493107); conditions: HEK293T ELG1-luciferase level, luminescence, 5-fluorouridine co-treatment, 16 h; series mostly up to 46.1 µM;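 further: cells co-treated with the DNA-damaging agent 5-fluorouridine alongside compound; inhibitors lower the ELG1-luciferase luminescence signal; nearly all actives have a fitted effect of over 70% in size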
How it was run: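 ELG1-luciferase HEK293T reporter; 5-fluorouridine + compound/DMSO, 16 hr, 37 °C, 5% CO2; ONE-Glo 30 min RT; luminescence read, qHTS format.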

[2] = Nrf2 qHTS screen for inhibitors: Validation (AID 493153; active means well fitted inhibition curve with a large enough effect in the main read-out, with a control signal flat, not every such curve was filed as active); conditions: A549 ARE-Fluc reporter, 18-24 h; viability change: measured here: cytotoxicity max response; luciferase luminescence, at 46.1 µM (top of the series)
How it was run: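 Concentration-response test in A549 ARE_Fluc reporter cells (5% FBS OPTI-MEM), compound exposure 18-24 h at 37°C, 5% CO2. Cell viability measured first by CellTiter-Fluor fluorescence; ARE-driven luciferase luminescence then measured as Nrf2 activity.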

[3] = qHTS for Inhibitors of Cell Surface uPA Generation: Validation Assay (AID 493164); conditions: mouse cells, plasminogen activation; series mostly up to 38.3 µM;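 further: RAW 264.7 macrophage cells exposed to compound for 18 h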
How it was run: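 Compounds are titrated over seven points (2.45 nM–38.3 uM final) onto pre-plated RAW 264.7 cells and incubated for 18 h. Retained intracellular ATP, measured with ATP-Lite, indicates blocked lethal factor entry.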

[4] = target: Galactokinase (Homo sapiens) (UniProt P51570); assay: qHTS Validation Assay for Inhibitors of Human Galactokinase (GALK) (AID 493189); conditions: purified human GALK enzyme activity, qHTS 7-point titration; series mostly up to 57.5 µM
Sequence of Galactokinase (Homo sapiens) (P51570 whole entry, looked up): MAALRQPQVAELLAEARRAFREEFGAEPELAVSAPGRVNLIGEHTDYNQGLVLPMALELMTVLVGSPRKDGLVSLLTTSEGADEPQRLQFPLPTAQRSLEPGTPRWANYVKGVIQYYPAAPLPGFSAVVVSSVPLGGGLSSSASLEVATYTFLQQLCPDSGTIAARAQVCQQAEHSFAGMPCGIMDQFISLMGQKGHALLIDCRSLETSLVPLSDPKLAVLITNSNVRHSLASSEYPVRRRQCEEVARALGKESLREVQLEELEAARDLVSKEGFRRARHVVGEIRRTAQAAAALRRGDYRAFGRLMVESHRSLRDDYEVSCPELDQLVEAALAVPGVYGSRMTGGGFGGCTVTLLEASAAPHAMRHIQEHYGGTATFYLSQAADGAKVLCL
How it was run: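 5 nM GALK / 100 uM galactose / 35 uM ATP, 20 mM HEPES pH8.0, 5 mM MgCl2, 60 mM NaCl, 1 mM DTT, 0.01% BSA (final). RT 1 h; Kinase-Glo Plus luminescence.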

[5] = Validation screen for small molecules that induce DNA re-replication in SW480 colon adenocarcinoma cells (AID 504364); conditions: DNA re-replication phenotype (high-content imaging); series mostly up to 46.1 µM
How it was run: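 Read-out: total Hoechst intensity of nuclei by fluorescence scanning imager; hits raise the fraction of nuclei with elevated DNA content. Cells received compound for 48 hr at 37 C before a 40 min stain.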

[6] = target: Peptidyl-prolyl cis-trans isomerase NIMA-interacting 1 (Homo sapiens) (UniProt Q13526); assay: qHTS Validation Assay to Find Inhibitors of Pin1 (AID 504536; active means well fitted inhibition curve with a large enough effect in the polarisation, with a control signal flat, not every such curve was filed as active; the % refers to the polarisation); conditions: Pin1 fluorescence polarization peptide binding assay; series mostly up to 57.5 µM
How it was run: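 Fluorescence polarization competition: compounds (titration) displace HiFluor-488-labeled Pin1-1b peptide from Pin1 (0.3 uM final) in pH 7.5 HEPES buffer with DTT, 10 min at room temperature; %Activity normalized to no-enzyme wells, curves fitted.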

[7] = target: Phosphoglycerate kinase, glycosomal (Trypanosoma brucei brucei) (UniProt P07378); assay: qHTS Validation Assay to Find Inhibitors of Phosphoglycerate Kinase (AID 504547); conditions: enzymatic PGK inhibition, coupled luminescence read-out; series mostly up to 57.5 µM
How it was run: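 In TEA buffer (100mM, pH 7.6) containing 5mM MgCl2 and 0.01% Tween-20, the GAPDH-coupled PGK reaction proceeded for 60 minutes at room temperature before a single luminescence reading using Kinase-Glo Plus.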

[8] = target: phosphoglycerate mutase (Leishmania major) (UniProt Q4Q090); assay: qHTS Validation Assay to Find Inhibitors of Phosphoglycerate Mutase (AID 504548); conditions: biochemical enzyme activity; series mostly up to 57.5 µM
Sequence of phosphoglycerate mutase (Leishmania major) (Q4Q090 1-553): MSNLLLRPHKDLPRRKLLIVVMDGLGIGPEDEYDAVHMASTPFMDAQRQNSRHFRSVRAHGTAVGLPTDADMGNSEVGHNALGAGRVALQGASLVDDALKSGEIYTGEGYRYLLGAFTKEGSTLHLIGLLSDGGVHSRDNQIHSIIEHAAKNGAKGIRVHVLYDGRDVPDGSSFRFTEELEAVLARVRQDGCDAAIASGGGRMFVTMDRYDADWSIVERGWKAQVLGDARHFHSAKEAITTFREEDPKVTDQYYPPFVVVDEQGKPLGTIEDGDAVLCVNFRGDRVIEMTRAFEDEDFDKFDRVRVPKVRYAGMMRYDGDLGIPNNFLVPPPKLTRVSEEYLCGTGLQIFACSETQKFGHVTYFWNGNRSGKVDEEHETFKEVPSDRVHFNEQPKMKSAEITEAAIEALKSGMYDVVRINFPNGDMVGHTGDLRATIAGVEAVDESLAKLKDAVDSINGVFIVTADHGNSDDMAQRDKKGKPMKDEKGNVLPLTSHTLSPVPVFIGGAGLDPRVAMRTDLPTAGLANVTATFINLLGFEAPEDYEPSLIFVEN
How it was run: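 Lm PGAM at 1.25 nM final with substrate in 100 mM TEA pH 7.6, 5 mM MgCl2, 0.01% Tween-20; 45 min at room temperature. Kinase-GloPlus added, 10 min, end-point luminescence read.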

[9] = target: Estrogen receptor (Homo sapiens) (UniProt P03372); assay: qHTS assay for small molecule antagonists of estrogen receptor alpha signaling (AID 588513; active means well fitted curve in the direction sought with a large enough effect in the signal ratio, with a control signal flat, not every such curve was filed as active; the % refers to the signal ratio); conditions: ER-alpha-UAS-bla HEK293, beta-lactamase ratio, antagonist mode; series mostly up to 76.9 µM
Sequence of Estrogen receptor (Homo sapiens) (P03372 whole entry, looked up): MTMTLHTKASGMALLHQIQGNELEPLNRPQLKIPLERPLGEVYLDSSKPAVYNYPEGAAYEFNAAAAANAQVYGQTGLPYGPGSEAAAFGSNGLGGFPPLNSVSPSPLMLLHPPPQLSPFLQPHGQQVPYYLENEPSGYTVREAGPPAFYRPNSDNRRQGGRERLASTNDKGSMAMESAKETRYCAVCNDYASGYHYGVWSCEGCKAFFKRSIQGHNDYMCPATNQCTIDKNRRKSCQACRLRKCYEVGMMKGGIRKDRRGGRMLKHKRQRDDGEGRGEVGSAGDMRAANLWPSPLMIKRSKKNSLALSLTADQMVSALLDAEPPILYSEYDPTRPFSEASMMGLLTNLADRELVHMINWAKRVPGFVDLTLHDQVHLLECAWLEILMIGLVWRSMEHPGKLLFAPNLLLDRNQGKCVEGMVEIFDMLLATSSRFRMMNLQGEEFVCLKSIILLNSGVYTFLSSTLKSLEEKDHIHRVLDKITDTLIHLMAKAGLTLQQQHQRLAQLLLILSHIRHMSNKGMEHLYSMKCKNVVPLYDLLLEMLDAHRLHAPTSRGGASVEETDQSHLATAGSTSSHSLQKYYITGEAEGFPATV
How it was run: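 Fluorescence from CCF4 substrate after 2 h at room temperature gave reporter activity; cells had been exposed to compound and 0.5nM 17-beta-estradiol for 18 h at 37 C. Hill-equation fitting yielded IC50 and maximal response.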

[10] = target: Estrogen receptor (Homo sapiens) (UniProt P03372); assay: qHTS assay for small molecule agonists of estrogen receptor alpha signaling (AID 588514; calls by dose curve; further: nearly all actives have a fitted effect of over 70% in size); conditions: ER-alpha-UAS-bla HEK293, beta-lactamase ratio, 18 h; series mostly up to 76.8 µM
How it was run: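 Read-out: CCF4 fluorescence from a beta-lactamase reporter in ER-alpha-UAS-bla HEK 293 cells after 18 hrs of compound exposure at 37 C. Normalized to 20 nM 17-beta-estradiol (100%) and DMSO (0%).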

[11] = target: Bile acid receptor (Homo sapiens) (UniProt Q96RI1); assay: qHTS assay for small molecule antagonists of farnesoid X receptor signaling (AID 588526; calls by dose curve); conditions: HEK293T FXR-UAS-bla, beta-lactamase ratio, antagonist mode; series mostly up to 76.7 µM
Sequence of Bile acid receptor (Homo sapiens) (Q96RI1 whole entry, looked up): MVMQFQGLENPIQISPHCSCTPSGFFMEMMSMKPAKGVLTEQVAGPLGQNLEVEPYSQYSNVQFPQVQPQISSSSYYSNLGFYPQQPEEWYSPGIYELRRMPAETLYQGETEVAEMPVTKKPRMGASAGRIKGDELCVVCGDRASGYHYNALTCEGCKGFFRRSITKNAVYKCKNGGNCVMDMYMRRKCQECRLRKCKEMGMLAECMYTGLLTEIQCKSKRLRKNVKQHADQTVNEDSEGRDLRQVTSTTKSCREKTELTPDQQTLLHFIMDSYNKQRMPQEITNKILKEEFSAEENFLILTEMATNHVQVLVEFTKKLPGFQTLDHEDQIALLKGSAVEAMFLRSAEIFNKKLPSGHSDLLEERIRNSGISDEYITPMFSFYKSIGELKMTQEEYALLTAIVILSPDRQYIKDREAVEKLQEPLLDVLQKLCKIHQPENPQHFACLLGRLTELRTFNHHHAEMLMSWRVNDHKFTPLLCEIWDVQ
How it was run: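 Concentration-response titrations were fitted to the Hill equation for half-maximal inhibition and maximal response, with data normalised to 50 uM chenodeoxycholic acid and DMSO control wells. Cells: FXR-UAS-bla HEK293T, dialyzed FBS.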

[12] = target: Glucocorticoid receptor (Homo sapiens) (UniProt P04150); assay: qHTS assay for small molecule agonists of glucocorticoid receptor signaling (AID 588532; active means well fitted curve in the direction sought with a large enough effect in the signal ratio, with a control signal flat; the % refers to the signal ratio); conditions: HeLa MMTV-bla, beta-lactamase ratio, agonist, 18 h; stronger effect = higher value; percent of dexamethasone control, DMSO zero
Sequence of Glucocorticoid receptor (Homo sapiens) (P04150 whole entry, looked up): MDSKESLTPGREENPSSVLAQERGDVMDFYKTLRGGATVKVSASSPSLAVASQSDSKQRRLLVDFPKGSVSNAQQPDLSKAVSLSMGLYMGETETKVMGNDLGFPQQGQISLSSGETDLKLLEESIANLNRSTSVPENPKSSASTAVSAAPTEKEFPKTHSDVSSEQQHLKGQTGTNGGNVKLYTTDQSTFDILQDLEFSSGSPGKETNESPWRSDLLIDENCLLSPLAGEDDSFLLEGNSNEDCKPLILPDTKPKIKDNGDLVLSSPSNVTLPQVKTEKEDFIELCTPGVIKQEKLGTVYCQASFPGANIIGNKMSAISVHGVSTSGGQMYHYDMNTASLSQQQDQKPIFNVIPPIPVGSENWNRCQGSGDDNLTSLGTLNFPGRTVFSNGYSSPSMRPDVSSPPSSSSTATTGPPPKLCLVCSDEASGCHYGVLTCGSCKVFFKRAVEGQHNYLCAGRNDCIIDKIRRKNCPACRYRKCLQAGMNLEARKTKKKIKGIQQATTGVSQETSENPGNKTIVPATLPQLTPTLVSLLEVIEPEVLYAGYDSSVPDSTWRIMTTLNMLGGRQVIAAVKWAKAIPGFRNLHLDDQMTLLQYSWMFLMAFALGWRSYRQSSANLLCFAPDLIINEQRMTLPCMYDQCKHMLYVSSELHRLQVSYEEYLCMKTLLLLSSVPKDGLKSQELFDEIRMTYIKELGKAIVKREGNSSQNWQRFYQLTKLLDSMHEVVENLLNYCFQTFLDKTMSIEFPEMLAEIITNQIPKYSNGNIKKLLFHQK
How it was run: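 Stimulation of a glucocorticoid response element-driven beta-lactamase gene was measured in HeLa cells. Responses were scaled between DMSO basal and 0.1 uM dexamethasone, then fitted for half-maximal stimulation.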

[13] = qHTS assay for small molecule antagonists of peroxisome proliferator-activated receptor delta signaling (AID 588535; active means well fitted inhibition curve with a large enough effect in the signal ratio, with a control signal flat, not every such curve was filed as active; the % refers to the signal ratio;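 on max response: cells co-treated with a PPAR-delta agonist as stimulator during compound exposure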); conditions: HEK293T PPARd-UAS-bla, beta-lactamase FRET ratio, 18 h; 460 nm channel
How it was run: (§1)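 Compounds tested in titration on PPAR-delta-UAS-bla HEK293T cells grown in charcoal/dextran-stripped serum (2%); beta-lactamase activity read via CCF4 emission at 460 and 530 nm.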

[14] = target: Peroxisome proliferator-activated receptor delta (Homo sapiens) (UniProt Q03181); assay: as above; conditions: HEK293T PPARd-UAS-bla, beta-lactamase FRET ratio, 18 h; series mostly up to 76.7 µM
Sequence of Peroxisome proliferator-activated receptor delta (Homo sapiens) (Q03181 whole entry, looked up): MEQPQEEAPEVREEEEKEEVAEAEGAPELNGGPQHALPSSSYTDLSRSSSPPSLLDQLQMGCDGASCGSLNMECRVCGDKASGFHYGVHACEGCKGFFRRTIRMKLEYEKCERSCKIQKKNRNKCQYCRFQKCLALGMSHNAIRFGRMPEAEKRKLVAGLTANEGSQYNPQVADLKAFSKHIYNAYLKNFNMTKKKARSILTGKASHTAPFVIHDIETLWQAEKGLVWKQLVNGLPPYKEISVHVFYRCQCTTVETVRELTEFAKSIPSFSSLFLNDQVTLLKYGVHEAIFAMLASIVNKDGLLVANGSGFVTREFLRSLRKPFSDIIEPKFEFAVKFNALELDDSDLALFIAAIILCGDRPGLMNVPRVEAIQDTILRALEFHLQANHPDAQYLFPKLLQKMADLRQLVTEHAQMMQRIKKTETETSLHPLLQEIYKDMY
How it was run: as §1

[15] = target: Ubiquitin carboxyl-terminal hydrolase 1 (Homo sapiens) (UniProt O94782); assay: Inhibitors of USP1/UAF1: Pilot qHTS (AID 504865); conditions: purified USP1/UAF1, Ub-rhodamine cleavage fluorescence; series mostly up to 114 µM; further: nearly all actives have a fitted effect of over 35% in size; further: potency means the concentration at half of the fitted maximal effect
Sequence of Ubiquitin carboxyl-terminal hydrolase 1 (Homo sapiens) (O94782 whole entry, looked up): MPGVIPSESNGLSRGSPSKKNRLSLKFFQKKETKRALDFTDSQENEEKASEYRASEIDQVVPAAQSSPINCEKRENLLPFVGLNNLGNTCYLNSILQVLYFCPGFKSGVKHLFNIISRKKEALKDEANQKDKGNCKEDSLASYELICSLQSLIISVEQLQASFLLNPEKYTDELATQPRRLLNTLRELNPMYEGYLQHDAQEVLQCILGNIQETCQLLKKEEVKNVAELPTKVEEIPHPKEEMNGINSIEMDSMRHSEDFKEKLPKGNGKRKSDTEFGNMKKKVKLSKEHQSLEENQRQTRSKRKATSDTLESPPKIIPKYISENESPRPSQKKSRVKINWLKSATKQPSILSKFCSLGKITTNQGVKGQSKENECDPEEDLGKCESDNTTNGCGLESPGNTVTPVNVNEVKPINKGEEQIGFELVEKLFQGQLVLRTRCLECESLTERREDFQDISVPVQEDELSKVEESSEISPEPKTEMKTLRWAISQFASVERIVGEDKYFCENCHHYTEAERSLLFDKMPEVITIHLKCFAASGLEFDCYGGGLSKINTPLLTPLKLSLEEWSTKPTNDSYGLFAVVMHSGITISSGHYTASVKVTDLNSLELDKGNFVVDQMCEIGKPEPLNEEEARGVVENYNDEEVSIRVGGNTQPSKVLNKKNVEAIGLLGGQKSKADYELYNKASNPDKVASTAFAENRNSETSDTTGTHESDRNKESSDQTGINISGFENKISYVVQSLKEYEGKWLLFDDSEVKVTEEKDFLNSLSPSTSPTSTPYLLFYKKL
How it was run: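 In 50mM HEPES pH 7.8 containing 0.5mM EDTA, 1mM TCEP, 0.1 mg/ml BSA and 0.01% Tween-20, 1nM USP1/UAF1 is exposed to compound for 15 min, then Ub-Rho (150nM final) is added and fluorescence is read over time.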

[16] = target: DNA dC->dU-editing enzyme APOBEC-3G (Homo sapiens) (UniProt Q9HC16); assay: qHTS for inhibitors of Vif-A3G interactions: Validation (AID 588379); conditions: Vif-A3G protein interaction assay; series mostly up to 46.1 µM
Sequence of DNA dC->dU-editing enzyme APOBEC-3G (Homo sapiens) (Q9HC16 whole entry, looked up): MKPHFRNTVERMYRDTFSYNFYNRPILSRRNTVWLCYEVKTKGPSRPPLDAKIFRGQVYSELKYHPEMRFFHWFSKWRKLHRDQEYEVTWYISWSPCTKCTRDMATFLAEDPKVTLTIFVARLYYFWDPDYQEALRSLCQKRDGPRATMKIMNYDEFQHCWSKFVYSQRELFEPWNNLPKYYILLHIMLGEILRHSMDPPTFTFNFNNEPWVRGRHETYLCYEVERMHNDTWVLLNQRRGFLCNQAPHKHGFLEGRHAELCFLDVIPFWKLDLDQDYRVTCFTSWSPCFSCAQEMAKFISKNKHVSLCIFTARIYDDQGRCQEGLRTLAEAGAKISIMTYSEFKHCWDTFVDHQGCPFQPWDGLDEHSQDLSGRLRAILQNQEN
How it was run: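 Yellow fluorescence (Ex 488, Em 500-530) of Vif-coexpressing HeLa A3G-eYFP cells, scanned by Acumen cytometer, reports blocked A3G degradation. Cells plated at 700/well overnight at 37 deg C before compound addition, then a further overnight compound incubation at 37 deg C.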

[17] = target: Glucocorticoid receptor (Homo sapiens) (UniProt P04150); assay: qHTS assay for small molecule antagonists of glucocorticoid receptor signaling (AID 588533; active means well fitted inhibition curve with a large enough effect in the signal ratio, with a control signal flat, not every such curve was filed as active; the % refers to the signal ratio;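 further: cells stimulated with 2 nM dexamethasone as agonist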); conditions: HeLa MMTV-bla, GRE beta-lactamase ratio, antagonist mode, 18 h; series mostly up to 76.8 µM
How it was run: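 Antagonist-mode qHTS: compound titrations added to GRE-bla HeLa cells, then dexamethasone 2 nM final; 18 h, 37 C. CCF4 FRET fluorescence normalized to dexamethasone and DMSO; IC50 from Hill fit.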

[18] = target: Peroxisome proliferator-activated receptor gamma (Homo sapiens) (UniProt P37231); assay: qHTS assay for small molecule agonists of peroxisome proliferator-activated receptor gamma signaling (AID 588536; active means well fitted curve in the direction sought with a large enough effect in the signal ratio, with a control signal flat, not every such curve was filed as active; the % refers to the signal ratio); conditions: HEK293 PPARg-UAS-bla, beta-lactamase ratio, 16 h, percent of rosiglitazone response, DMSO as zero; series mostly up to 76.7 µM
Sequence of Peroxisome proliferator-activated receptor gamma (Homo sapiens) (P37231 whole entry, looked up): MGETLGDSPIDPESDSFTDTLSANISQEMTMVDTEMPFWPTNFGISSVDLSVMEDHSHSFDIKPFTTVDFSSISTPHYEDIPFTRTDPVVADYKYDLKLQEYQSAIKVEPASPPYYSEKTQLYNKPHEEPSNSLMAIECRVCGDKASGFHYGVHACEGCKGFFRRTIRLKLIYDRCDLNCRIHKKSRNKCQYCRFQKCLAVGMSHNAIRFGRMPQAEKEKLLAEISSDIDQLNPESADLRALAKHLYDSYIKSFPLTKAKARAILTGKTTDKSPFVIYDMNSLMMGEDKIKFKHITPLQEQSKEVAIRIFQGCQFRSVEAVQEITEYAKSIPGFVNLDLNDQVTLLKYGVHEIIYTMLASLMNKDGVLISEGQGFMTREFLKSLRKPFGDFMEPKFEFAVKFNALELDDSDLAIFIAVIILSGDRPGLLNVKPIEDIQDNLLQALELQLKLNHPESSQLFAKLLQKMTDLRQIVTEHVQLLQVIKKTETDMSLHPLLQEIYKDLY
How it was run: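 Cells were plated and held 6–6.5 h at 37 C, then compounds were added as a titration series. After a further 16 h, CCF4 dye was loaded for 2 h at room temperature and emission at 460/530 nm recorded.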

CN1Cc2c(N)cccc2C(c2ccccc2)C1 (stereo not drawn)
outcome [1]: inactive
outcome [2]: inactive
viability change [2]: 7.68%
outcome [3]: inactive
outcome [4]: inactive
outcome [5]: inactive
outcome [6]: inactive
outcome [7]: inactive
outcome [8]: inactive

CC[N+](C)(C)Cc1ccccc1Br
outcome [4]: inactive
outcome [5]: inactive

O=CCCCC=O
outcome [9]: inactive
Potency [10]: inactive
Potency [11]: inactive
activation [12]: 5.8% (inactive)
max response [13]: 37.6%
outcome [14]: inactive

O=C(O)CC/C=C\CC[C@H]1[C@@H](N2CCCCC2)[C@@H](O)C[C@@H]1OCc1ccc(-c2ccccc2)cc1
Potency [15]: inactive
outcome [16]: inactive

CCCC(=O)Nc1ncnc2c1ncn2[C@@H]1O[C@@H]2COP(=O)(O)O[C@H]2[C@H]1OC(=O)CCC
Potency [15]: inactive
outcome [16]: inactive

CC(Cc1ccc(O)c(O)c1)C(C)Cc1ccc(O)c(O)c1 (stereo not drawn)
outcome [16]: inactive

CCCCCCC(O)C/C=C/CCCCCCCC(=O)O (stereo not drawn)
Potency [15]: inactive

O=C(O)CCC(=O)C(=O)O
Potency [15]: inactive
outcome [9]: inactive
Potency [10]: inactive
activation [12]: -1.14% (inactive)
outcome [17]: inactive
outcome [18]: inactive

IC(I)I
Potency [15]: inactive
Potency [11]: inactive
activation [12]: 16.8% (inactive) and -7.64% (inactive)
outcome [17]: inactive
max response [13]: 3.49% and 21.3%
outcome [14]: inactive
outcome [18]: inactive

O=C1C(=O)c2ncccc2-c2cccnc21
Potency [15]: 50.1 µM (active)

O=S(=O)(O)O
Potency [15]: inactive
outcome [18]: inactive

COC(=O)C1=C(C)NC(C)=C(C(=O)OCCCN2CCC(c3ccccc3)(c3ccccc3)CC2)[C@H]1c1cccc([N+](=O)[O-])c1
outcome [16]: inactive

COC(F)(F)C(Cl)Cl
Potency [15]: inactive

C[C@H]1C[C@H]2[C@@H]3CCC4=CC(=O)C=C[C@]4(C)[C@@]3(F)[C@@H](O)C[C@]2(C)[C@@]1(O)C(=O)CO
Potency [15]: inactive
outcome [17]: inactive
